Growth data for 8 compounds are collected here from PubChem BioAssay (NCI).

About 83,000 compounds went through this panel and 20% of them were active in at least one assay; those are over-represented in the sample as a whole.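 Single-concentration screen, 48 h exposure, 96-well plates. Endpoint: percent growth. Below 10 = active.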 Unmarked numbers belong to inactive results. Activity calls are given as the source filed them.

Some test systems named below: DU-145 prostate; K-562 leukemia; MALME-3M melanoma; MDA-MB-231 breast; RXF 393 renal; SF-268 CNS; SF-295 CNS; SF-539 CNS; UACC-257 melanoma; M14 melanoma; HCT-15 colon; HT29 colon; SNB-75 CNS; SNB-19 CNS; U251 CNS; PC-3 prostate; SK-MEL-5 melanoma; UACC-62 melanoma; LOX IMVI melanoma; SK-MEL-28 melanoma.
What all share (assay): NCI-60 one-dose screen, 48 h (100 = growth as untreated, 0 = no growth, -100 = all killed)
Common to all, as to details: 10 µM unless noted

For the compound `Cc1nc2cc(O)c(O)cc2cc1Oc1ccc(NC(=O)Nc2ccc(Cl)c(Cl)c2)cc1`, the growth in the assay on DU-145 prostate was 60.3%; in the assay on K-562 leukemia, 53.9%; in the assay with MALME-3M melanoma, 85.2%; in the assay on MDA-MB-231 breast it was 45%; in the assay on RXF 393 renal, 20.4%; in the assay on SF-268 CNS it was 65.5%. The growth was 95.9% in the assay with SF-295 CNS; 56.9% with SF-539 CNS; 88.5% in the assay on UACC-257 melanoma; 80.7% in the assay on M14 melanoma; 37.2% with HCT-15 colon; 48% in the assay on HT29 colon. Also, the growth with SNB-75 CNS was 75.8%; in the assay with SNB-19 CNS, 49%; in the assay on U251 CNS it was 41.4%; in the assay on PC-3 prostate it was 39.3%; in the assay on SK-MEL-5 melanoma, -42.2% (active); in the assay with UACC-62 melanoma it was 84.5%. For the same compound, the values for the growth in the assay on LOX IMVI melanoma and in the assay with SK-MEL-28 melanoma were 0.463% (active) and 79.1%, respectively.

As to `COC(=O)CC[C@@H]1O[C@@H](c2ccc(F)cc2)[C@@H](O)[C@H]1O`, the growth is 112% with DU-145 prostate; 109% with K-562 leukemia; 101% in the assay on MALME-3M melanoma; 117% with MDA-MB-231 breast; 112% in the assay on RXF 393 renal; 103% in the assay on SF-268 CNS. Further, the growth in the assay on SF-295 CNS is 104%; in the assay on SF-539 CNS, 102%; in the assay with UACC-257 melanoma, 107%; in the assay with M14 melanoma it was 92.9%; in the assay with HCT-15 colon, 105%; in the assay on HT29 colon it was 108%. For the same compound, the growth in the assay with SNB-75 CNS is 90.1%; in the assay with SNB-19 CNS, 108%; in the assay on U251 CNS, 109%; in the assay on PC-3 prostate it was 96.8%; in the assay with SK-MEL-5 melanoma it was 95.7%; in the assay on UACC-62 melanoma, 106%. Besides, the growth is 99.8% with LOX IMVI melanoma and 102% in the assay with SK-MEL-28 melanoma.

As for `COc1ccc(C[n+]2c3ccccc3n3c4ccc(N)cc4ccc32)c(OC)c1OC`, the growth in the assay on DU-145 prostate is 81%; with K-562 leukemia, 42%; in the assay on MALME-3M melanoma, 49.6%; in the assay on MDA-MB-231 breast, 75.5%; in the assay with RXF 393 renal, 69.7%; in the assay with SF-268 CNS, 35%. In addition, the growth in the assay with SF-295 CNS is 65.6%; with SF-539 CNS, 52.2%; with UACC-257 melanoma, 3.35% (active); in the assay on M14 melanoma it was 87.5%; in the assay with HCT-15 colon, 101%; in the assay with HT29 colon it was 39.2%. In addition, the growth is 61.4% in the assay with SNB-75 CNS; 15.5% in the assay on SNB-19 CNS; 8.81% (active) in the assay on U251 CNS; 43.3% in the assay with PC-3 prostate; 42.6% in the assay with SK-MEL-5 melanoma; 60.1% in the assay with UACC-62 melanoma. The growth in the assay with LOX IMVI melanoma was 85.2%; in the assay on SK-MEL-28 melanoma, 64.5%.

As to `C=CN(C(=O)N1CCN(c2cc3c(cc2F)c(=O)c(C(=O)O)cn3C2CC2)CC1)c1nc(-c2ccc(OC)cc2)cs1`, the growth with DU-145 prostate was 30.9%; in the assay on K-562 leukemia, 21.9%; with MALME-3M melanoma, 42.7%; in the assay on MDA-MB-231 breast, 22.1%; with RXF 393 renal it was 20%; in the assay with SF-268 CNS, 29.6%. The growth in the assay with SF-295 CNS is 11.8%; in the assay with SF-539 CNS, 25.8%; with UACC-257 melanoma, 26.9%; with M14 melanoma it was 32.1%; in the assay on HCT-15 colon, 13.6%; in the assay with HT29 colon, 15.4%. Also, the growth in the assay on SNB-75 CNS is 23.6%; in the assay with SNB-19 CNS, 19.2%; with U251 CNS, 13.4%; with PC-3 prostate it was 16.4%; in the assay with SK-MEL-5 melanoma, -7.22% (active); in the assay on UACC-62 melanoma, 16.4%. Further, the growth in the assay on LOX IMVI melanoma is 1.92% (active); in the assay on SK-MEL-28 melanoma, 45.7%.

In the case of `N#CC1CCc2c(c(-c3ccc4nc(N)sc4c3)nc3ccc4[nH]ncc4c23)C1` (stereo not given), the growth was 35.4% with DU-145 prostate; 29.8% in the assay with K-562 leukemia; 68.8% in the assay on MALME-3M melanoma; 54.9% in the assay on MDA-MB-231 breast; 1.38% (active) in the assay with RXF 393 renal; 63.1% in the assay on SF-268 CNS. Moreover, the growth is 23.1% in the assay with SF-295 CNS; -0.136% (active) in the assay on SF-539 CNS; 88.7% in the assay on UACC-257 melanoma; 19.8% in the assay with M14 melanoma; 30% in the assay with HCT-15 colon; 15.4% in the assay with HT29 colon. For the same compound, the growth with SNB-75 CNS was 25.2%; in the assay with SNB-19 CNS, 67.7%; in the assay on U251 CNS it was 46.7%; in the assay with PC-3 prostate, 21.8%; in the assay on SK-MEL-5 melanoma it was 11.5%; in the assay with UACC-62 melanoma it was 36.2%. The values for the growth in the assay with LOX IMVI melanoma and in the assay on SK-MEL-28 melanoma were 34.2% and 54.9%, respectively.

Take `COc1ccc(/C=C/C(=O)c2cc3c(N)c(C(=O)Nc4cccc(Cl)c4C)sc3nc2C)cc1`: the growth in the assay with DU-145 prostate was 7.29% (active); with K-562 leukemia it was 13%; in the assay with MALME-3M melanoma, 45.8%; in the assay with MDA-MB-231 breast, -12.3% (active); with RXF 393 renal, -17.3% (active); in the assay with SF-268 CNS, 11.7%. Besides, the growth in the assay on SF-295 CNS was 13.1%; in the assay on SF-539 CNS, -40.6% (active); in the assay with UACC-257 melanoma, 63%; in the assay on M14 melanoma, -6.38% (active); in the assay on HCT-15 colon it was 5.62% (active); in the assay on HT29 colon, -2.08% (active). The growth in the assay on SNB-75 CNS was 21.3%; with SNB-19 CNS, 5.32% (active); with U251 CNS, -20% (active); in the assay on PC-3 prostate, 22.7%; in the assay on SK-MEL-5 melanoma, -28.9% (active); in the assay on UACC-62 melanoma it was 26.9%. Further, the growth in the assay with LOX IMVI melanoma is -44.6% (active); in the assay on SK-MEL-28 melanoma, 43.7%.

In the case of `C=CCN1C(=O)c2cccc3c(N4CCOCC4)ccc(c23)C1=O`, the growth in the assay on DU-145 prostate was 10.3%; with K-562 leukemia it was 9.78% (active); in the assay on MALME-3M melanoma, -3.28% (active); in the assay on MDA-MB-231 breast, 23.9%; in the assay on RXF 393 renal, -29.9% (active); in the assay on SF-268 CNS it was -23.9% (active). Besides, the growth is 2.87% (active) in the assay on SF-295 CNS; 0.495% (active) in the assay with SF-539 CNS; -3.63% (active) in the assay with UACC-257 melanoma; 0.387% (active) in the assay on M14 melanoma; -9.11% (active) in the assay on HCT-15 colon; 6.76% (active) with HT29 colon. Moreover, the growth in the assay with SNB-75 CNS is 12.8%; in the assay with SNB-19 CNS, 24.9%; in the assay on U251 CNS it was 5.37% (active); with PC-3 prostate, -21.3% (active); in the assay on SK-MEL-5 melanoma, -62.7% (active); with UACC-62 melanoma it was -24.7% (active). Besides, the growth with LOX IMVI melanoma is 1.13% (active); in the assay on SK-MEL-28 melanoma, 5.67% (active).

Take `CN(C)c1ccc(/C=C(\C#N)c2cc3ccccc3[nH]2)cc1`: the growth with DU-145 prostate is 24.5%; in the assay with K-562 leukemia, 14%; with MALME-3M melanoma, 63.9%; in the assay with MDA-MB-231 breast, 31.9%; with RXF 393 renal, 28.9%; in the assay with SF-268 CNS it was 39.8%. The growth was 8.98% (active) with SF-295 CNS; 6.06% (active) with SF-539 CNS; 57.1% with UACC-257 melanoma; 9.05% (active) in the assay on M14 melanoma; 23.6% with HCT-15 colon; 5.51% (active) in the assay with HT29 colon. Besides, the growth is 10.9% in the assay on SNB-75 CNS; 29.5% with SNB-19 CNS; 17.4% with U251 CNS; 28.3% in the assay on PC-3 prostate; 13% with SK-MEL-5 melanoma; 30.9% in the assay on UACC-62 melanoma. Also, the growth with LOX IMVI melanoma was 27.6%; in the assay on SK-MEL-28 melanoma it was 54.7%.
